Data on 63 compounds can be found in PubChem BioAssay AID651965 (National Center for Advancing Translational Sciences (NCATS), 2013).

Among all 340,000 compounds or so, about 6,400 (1.9%) were called active. Another 4% or so got no clear call; they are omitted. The call rests on the fitted dose curve; in most records, active means well fitted falling curve with a large enough effect; inconclusive means small, poorly fitted or top-dose-only effect; inactive means no such curve, though single readings can be large or run the other way. The list comes from a sample in which actives are over-represented; it also holds similar structures and randomly drawn compounds. Where a call stands in place of a potency, no number is given.
Potency means the concentration at half of the fitted maximal effect.

ATP-dependent Clp protease proteolytic subunit (Bacillus subtilis (strain 168)), sequence (P80244 whole entry, looked up): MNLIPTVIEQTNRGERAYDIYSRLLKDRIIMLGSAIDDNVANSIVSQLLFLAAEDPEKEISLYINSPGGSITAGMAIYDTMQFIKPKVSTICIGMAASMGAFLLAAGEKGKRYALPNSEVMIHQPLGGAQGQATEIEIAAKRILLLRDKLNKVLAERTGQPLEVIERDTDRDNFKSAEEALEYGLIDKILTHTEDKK

This test addresses ATP-dependent Clp protease proteolytic subunit (Bacillus subtilis (strain 168)) (UniProt P80244). The experiment in a line: qHTS Assay for Activators of ClpP. Further: the source files actives as falling curves though it sought activators and does not explain the sign; nearly all actives have a fitted effect of over 65% in size. Conditions: purified B. subtilis ClpP, FRET peptide cleavage, 20 min; series mostly up to 57.5 µM. The essentials:
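Purified B. subtilis ClpP, 10 microg/mL final in Tris/HCl pH8 with KCl, BSA, glycerol and Tween-20, cleaved an Abz/nitrotyrosine-quenched decapeptide. Fluorescence (ex 320, em 430) was read at 0 and 20 min at room temperature. Delta was normalized to 5.8 microM ADEP and DMSO/no-enzyme controls.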
On to `CC(C)N1C(=O)c2ccccc2NC(=O)C1C(=O)NCc1cccs1` (stereo not drawn), for which the Potency result is “inactive”.

For the compound `O=C(Oc1cccnc1)c1cc2ccccc2oc1=O`, the Potency is 28.2 µM (active). For the compound `COc1ccc(NC(=O)c2ccco2)cc1NC(=O)COc1ccc(C)c(C)c1`, the Potency entry was “inactive”. Take `C=CCc1cccc2cc(C(=O)OCC)c(=O)oc12`: the Potency was 35.5 µM (active). Regarding `Cc1ccccc1S(=O)(=O)NC(=O)C1(C)CCN1C(=O)C1(c2ccccc2)CCCC1` (stereo not drawn), the Potency entry was “inactive”. In the case of `Nc1ncnc2c1ncn2[C@@H]1O[C@H](C(=O)NCC(F)(F)F)[C@@H](O)[C@H]1O`, the Potency result is “inactive”. For `CC(=O)c1c(C)[nH]c(C(=O)COc2ccc3c(C)cc(=O)oc3c2)c1C` the value was “inactive”; for `CCOC(=O)NN1C(=O)c2ccccc2NC1c1cccc(O)c1` (stereo not drawn), 31.6 µM (active).

Turning to `COc1ccc(-c2csc(NC(=O)c3ccc(N4C(=O)CCC4=O)cc3)n2)cc1OC`, the Potency is 14.1 µM (active). `Nc1nonc1C(=O)NCCc1ccccc1`: the Potency entry was “inactive”. The value for `Cc1ccc(O)c(/C=N/NC(=O)COc2ccc3c(C)cc(=O)oc3c2)c1` was “inactive”; that for `COC(=O)C1(C(=O)OC)C/C=C\CN(S(=O)(=O)c2ccccc2[N+](=O)[O-])CCC1` was “inactive”. For `COc1ccccc1CNc1nc(Nc2ccccc2Cl)c2sccc2n1` the value was “inactive”. For `Cc1nccn1-c1ccc(NC(=O)[C@H]2O[C@@H](n3ccc(=O)[nH]c3=O)[C@H](O)[C@@H]2O)cc1` the value was “inactive”; for `COc1ccc(/C=C2\SC(=O)N(CCC(=O)NC3CCS(=O)(=O)C3)C2=O)cc1` (stereo not drawn), “inactive”; for `Cc1cc(Br)cn2c(Cc3ccccc3C(F)(F)F)c(-c3ccc(Cl)cc3)nc12`, “inactive”. As for `CN(CCc1ccccn1)C1CCCN(S(=O)(=O)c2ccccc2Cl)C1` (stereo not drawn), the Potency result is “inactive”.

Regarding `CN1CCN(c2ccc3c(c2)OC[C@H](Cc2ccccc2)NS3(=O)=O)CC1`, the Potency entry is “inactive”.

As for `O=C(COc1ccccc1[N+](=O)[O-])N/N=C/c1ccc[nH]1`, the Potency is 31.6 µM (active). For `CC(=O)Nc1cc(C(=O)NCc2ccc(F)cc2Cl)ccc1Sc1ccc(Cl)cc1` the value was “inactive”; for `O=C(NCc1cccnc1)c1cc(C2CCCN(C(=O)C3CCCCC3)C2)on1` (stereo not drawn), “inactive”. Turning to `CCN(Cc1ccccc1)C(=O)c1cn(-c2cccc(OC)c2)c(=O)c2ccccc12`, the Potency entry was “inactive”. Take `CCN1C(=O)[C@H]2[C@@H](c3ccc(C(F)(F)F)cc3)N[C@]3(CCCN(Cc4ccc(Br)cc4)C3=O)[C@H]2C1=O`: the Potency result is “inactive”. The value for `CCCNC(=O)C1(C)CCCN(Cc2cccc(C(F)(F)F)c2)C1` (stereo not drawn) was “inactive”; that for `CCCc1nc2sc3c(c2c(=O)n1NC(=O)CCCl)CCCC3` was “inactive”.

Turning to `CCc1nc2c(OCc3ccc(Cl)cc3Cl)cccn2c1N(C)C(=O)C(C)C`, the Potency entry is “inactive”. The value for `C=CCc1cccc2cc(C(=O)N3CCN(C(=O)OCC)CC3)c(=O)oc12` was “inactive”. For `Cc1nc2sc(C)c(C)n2c(=O)c1S(=O)(=O)NCCc1ccc(Cl)cc1` the value was 3.98 µM (active); for `COc1cccc(NC(=O)CN2CCN(CC(=O)Nc3ccccc3Cl)CC2)c1`, “inactive”.

Take `COC(=O)[C@]12CCCCC=C1N(Cc1ccc3c(c1)OCO3)C(=O)[C@H](CC(=O)NCc1cccs1)C2`: the Potency result is “inactive”. The value for `C#CC(C)(C)NC(=O)c1cnc(-c2ccccc2)nc1-c1ccccc1` was “inactive”; that for `COc1cccc(CN2CCC(C(=O)NC(c3ccc4c(c3)OCO4)c3ccccn3)CC2)c1` (stereo not drawn) was “inactive”; that for `COc1ccccc1/C=C/c1nc(C#N)c(NC(C)c2ccccc2)o1` (stereo not drawn) was “inactive”. For `CCCC1OC23CCCCC2C(C#N)(C#N)C1(C#N)C(=N)O3` (stereo not drawn) the value was 20 µM (active); for `Cc1cccc(C(=O)Nc2ccccc2-c2nnn(CC(=O)Nc3ccc4c(c3)OCCO4)n2)c1`, “inactive”; for `O=C(NCc1ccccc1)C(c1ccc(F)cc1)N1CCN(C(=O)C2CCCO2)CC1` (stereo not drawn), “inactive”. For `O=C(Nc1ccccc1)c1ccc(NC(=O)c2cccs2)cc1` the value was “inactive”; for `CCCCCCN1CCN(C2CN(Cc3cn(Cc4ccc(F)cc4)nn3)S(=O)(=O)C2)CC1` (stereo not drawn), “inactive”; for `NC(=S)NN=Cc1ccc(OC(=O)COc2cc(Cl)c(Cl)cc2Cl)cn1`, “inactive”. For the compound `CCn1c2ccccc2c2cc(NC(=O)C/C(C)=N/NC(=O)c3ccccc3N)ccc21`, the Potency is 14.1 µM (active).

Regarding `O=C(Nc1cccc2ccccc12)NC1CC1`, the Potency entry is “inactive”. For `O=C(NCc1ccccn1)[C@@H]1CCCN1C(=O)[C@@H]1CCCN1C(=O)c1ccccc1` the value was “inactive”; for `CCOC(=O)C(=O)C1C(=O)Nc2ccccc21` (stereo not drawn), “inactive”; for `COc1cc(Cl)c(C)cc1NC(=O)[C@@H]1CCCN1C(=O)c1cccs1`, “inactive”.

Take `C=CCOc1ccc(/C=C/C(=O)OCC(=O)NCC2CCCO2)cc1` (stereo not drawn): the Potency result is “inactive”.

Turning to `O=c1oc2cc(O)ccc2cc1-c1ccc(F)cc1`, the Potency is 14.1 µM (active). The value for `CC(C)C[C@H]1CNC(=S)N1C[C@H]1CCCN1C[C@H](Cc1ccc(O)cc1)N1C[C@H](Cc2ccc(O)cc2)N(CC2CCCCC2)C1=S` was “inactive”; that for `COc1ccccc1NC(=S)N1CCC(NC(=O)C23CC4CC(CC(C4)C2)C3)CC1` was “inactive”; that for `CCCCSc1[nH]c(=O)c(C(=O)OCC)cc1C#N` was 31.6 µM (active). For `Cc1ccc2c(CN3CCN(S(=O)(=O)c4ccccc4C(F)(F)F)CC3)cc(=O)oc2c1` the value was “inactive”; for `C=CCc1c(C)nc2cc(-c3ccccc3)[nH]n2c1=O`, “inactive”; for `O=C(c1ccco1)N(Cc1cccs1)c1ccc(O)cc1`, “inactive”.

With `CCCC(=O)Nc1cc2nn(-c3ccccc3)nc2cc1C`, the Potency result was “inactive”. The value for `COc1cc2[nH]c(=O)n(Cc3ccc(C(=O)NCc4ccc(C)cc4)cc3)c(=O)c2cc1OC` was 10 µM (active); that for `CCOC(=O)N1CCN(CCC(=O)Nc2cc(OC)ccc2OC)CC1` was “inactive”. As for `CCOc1ccc(CCN2C(=O)C(=O)N([C@@H](CC(C)C)CN3CCC[C@H]3CN3C(=O)C(=O)NC[C@@H]3Cc3ccccc3)C[C@@H]2CC(C)C)cc1`, the Potency result was “inactive”. The value for `Cc1ccc(S(=O)(=O)N2CCC(=O)N([C@H](COCc3ccccc3)C(C)C)CC2)cc1` was “inactive”. The value for `CCN(CC)c1nn2c(=O)c(C(=O)NCCc3ccccc3)cnc2s1` was 28.2 µM (active). The value for `CC(C)n1c(CN2CCN(Cc3ccccc3)CC2)nc2ccccc21` was “inactive”; that for `CC(C)CCOc1ccc(C(=O)Nc2cc(S(=O)(=O)N3CCOCC3)ccc2N2CCOCC2)cc1` was “inactive”; that for `CC(C)NC(=O)c1nn(-c2ccccc2F)nc1CO` was “inactive”.

As for `Cc1cccc(C(=O)NC(=S)N2CCN(c3ccc([N+](=O)[O-])cc3)CC2)c1`, the Potency entry is “inactive”. With `CCCCCn1c(=O)[nH]c2cc(C(=O)NCCN(C)CCCC)ccc2c1=O`, the Potency result was “inactive”.
